# Compounds with a hit are over-represented: about 2.7% of the library has one in this group of screens.
# Wnt bcat act – activators of Wnt/beta-catenin signaling | Wnt/beta-catenin reporter cell assay, activator, plate reader | activation, % at 9.35 µM | 300,000 compounds, 1.2% hits; in the data active = activation above about 30%, passing the limit was not always enough;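 also: 0% = neutral control wells and 100% = positive control wells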
# GSIS activator – GLuc luminescence reporter in INS-1E cells, primary screen for activators of glucose-dependent secretion of insulin; INS-1E GLuc reporter insulin secretion, 2-3 h; activation, % at 16.6 µM; 370,000 compounds, 0.61% hits;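 active = lowest replicate activation of at least 40%, so every replicate reaches that level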;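 also: 0% = median of neutral control wells and 100% = median of IBMX positive control wells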
# MITF TRPM1 HTS – MITF TRPM1 promoter activation in melanoma cells | SK-MEL-5 TRPM1-promoter luciferase, 24 h; % of positive control, neutral wells = 0 | activation, % at 12.5 µM | 300,000 compounds, 0.75% hits | AID 588334;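 active = mean activation of at least 80% with every replicate also reaching 80%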;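 also: 0% = neutral control wells and 100% = parthenolide positive control wells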
# F508del corr – correctors of CFTR F508del function in bronchial epithelial cells; CFBE cells, YFP halide quenching; stimulated with forskolin plus potentiator P3; % fluorescence drop versus neutral controls; activity (quench increase), % at 7.58 µM; 350,000 compounds, 0.36% hits; AID 720511;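 active = mean added fluorescence quench of at least 8% versus neutral control, with both replicates also reaching 8%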;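 also: cells transiently co-express mutant CFTR-F508del with the halide-sensitive YFP; corrector assay measuring rescue of mutant channel to the surface after 24 h compound exposure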
# HIV Env fusion – HIV envelope-mediated fusion inhibition; 360,000 compounds, 1.1% hits; inhibition, % at 12.3 µM; AID 651610; HeLa-JRFL Env/CEM21 cell fusion, luciferase;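 active = mean replicate inhibition score of at least 50 and every replicate individually at or above 50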;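 also: 0% = plate neutral controls and 100% = maraviroc near 300 nM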
# Active calls of the source: *; . = no result shown; ! = not confirmed by another sample; [ ] = remark or other dose.
SMILES,Wnt bcat act,GSIS activator,MITF TRPM1 HTS,F508del corr,HIV Env fusion
N#C/C(=C\c1ccc(N2CCCCC2)o1)C(=O)Nc1cccc(Br)c1,38*,-9,4,.,-66
O=C(NC(=O)c1ccccc1)Nc1ccc(-c2cnco2)cc1,-3,7,.,5,-14
CC(C)(C)c1ccc(/C=N/NC(=O)C2CCCC2)cc1,3,-26,32,0,53
Cc1noc(C)c1S(=O)(=O)Nc1ccc2c(c1)CC(=O)N([C@H](C)CO)C[C@@H](C)[C@H](CN(C)CC1CCCCC1)O2,.,-11,.,0,22[16.7 µM]
O=C(O)c1ccc(/C=N/N2CCN(Cc3ccc(Cl)cc3)CC2)cc1,6,-9,8,2,27
O=C1N/C(=N\N=C\c2cccs2)SC1Cc1ccc(Cl)cc1 (stereo not given),5,-1,11,.,-15
Cc1noc(C)c1S(=O)(=O)N(C)C[C@H]1Oc2ccc(NC(=O)Cn3cnnn3)cc2CC(=O)N([C@H](C)CO)C[C@H]1C,.,5,.,0,-8[16.7 µM]
COc1ccc(N2CCN(C(=O)Cc3nn(C)c(=O)c4ccccc34)CC2)cc1,.,.,.,.,61*
C[C@@H]1CN([C@@H](C)CO)C(=O)Cc2cc(NC(=O)NC3CCCCC3)ccc2O[C@H]1CN(C)S(=O)(=O)c1cccs1,.,-11,.,3,18[16.7 µM]
NNc1nc(-c2ccccc2Cl)nc2sc3c(c12)CCCC3,46*,-25,50,.,15
C[C@@H]1CN([C@H](C)CO)C(=O)c2cc(N(C)C)ccc2O[C@@H]1CN(C)C(=O)Nc1ccc(C(F)(F)F)cc1,.,-21,.,6,.
O=C(c1ccc(C(F)(F)F)cc1)N1CCC(=O)N(C(COCc2ccc(Cl)cc2)Cc2ccccc2)CC1 (stereo not given),0,-33,-2,-3,28
COc1ccc(CC(=O)Nc2cccc(S(=O)(=O)N3CCCCCC3)c2)cc1OC,-9,-21,-27,.,68*
O=c1c(Cl)c(NCCO)cnn1-c1cccc(Cl)c1,-8,46*,18,2,-1
O=C(Nc1nccs1)[C@H]1[C@H](CO)[C@H]2Cn3c(ccc(-c4cccnc4)c3=O)[C@H]2N1CC1CCCC1,.,4,.,3,.
COc1ccc(O)c(/C=N/NC(=O)c2cccc(N3CCCC3=O)c2)c1,1,11,-27,3,27
COc1cccc(C(=O)Nc2ccc3c(c2)C(=O)N(C)C[C@H](OC)[C@H](C)CN(CCc2ccccc2)[C@@H](C)CO3)c1,.,-17,.,2,31[16.7 µM]
CC1=CC(c2ccccc2)n2nc(NC(=O)CCCC(=O)O)nc2N1 (stereo not given),-2,8,-6,-1,4
COc1ccc2c(c1)CCc1cc(C(=O)O)sc1-2,4,65*,-11,0,0
COCCCNc1c2c3c(cccc3[nH]c1=O)C(=O)c1ccccc1-2,0,.,-7,46*,-12
COc1ccc(OCCn2cc(/C=C(\C#N)C(=O)NCc3ccco3)c3ccccc32)cc1,-2,-1,11,.,-9
C=CCC(Nc1ccccc1)C12C=CC(O1)C(C(=O)OC)=C2C(=O)OC (stereo not given),.,-35,-79,.,.
O=C(Nc1nc(-c2nc3ccccc3s2)cs1)c1ccco1,-3,7,.,-1,-66
O=C(COc1ccc(Cl)cc1)Nc1ncc([N+](=O)[O-])s1,38*,.,15,-1,-27
O=C(CSc1nnc(CNc2ccc(F)cc2)o1)N1c2ccccc2Sc2ccccc21,.,.,-11,.,64*
SMILES,Wnt bcat act,GSIS activator,MITF TRPM1 HTS,F508del corr,HIV Env fusion
COc1ccc(OCC(=O)Nc2cccc(NC(=O)c3ccco3)c2)cc1,.,0,-4,2,15
CC[C@@]1(C(=O)OC)N[C@H](CN(C)C(=O)Nc2ccc(OC)cc2)[C@@H]2C(=O)N(Cc3ccccc3)C(=O)[C@@H]21,10,-28,50,0,70*
COc1cc(C(=O)OCCc2cc3ccccc3c(=O)o2)cc(OC)c1OC,-15,16,-13,11*,-81
Cc1ccc2nc(N3CCN(C(=O)CCC(=O)O)CC3)nc(-c3ccccc3)c2c1,-3,5,-12,-2,-20
O=C(Nc1nc2ccccc2[nH]1)c1ccccc1,.,.,-8,.,.
CC(=O)Nc1ccc(-c2csc(Nc3ncccn3)n2)cc1,33*,3,58,-1,-17
Cc1cc(=O)n(CCO)c(O)c1C#N,22,.,.,.,-10
Clc1ccccc1OCCn1nnc2ccccc21,19,3,81*,1,-58
C[C@@H]1CCCCO[C@H](CN(C)C(=O)Nc2ccccc2)[C@@H](C)CN([C@H](C)CO)C(=O)c2cc(NC(=O)c3ccccc3)ccc2O1,.,-4,.,1,-12[16.7 µM]
CCCCCCCOC(=O)C[N+](C)(C)CCOC1CC2CCC1(C)C2(C)C (stereo not given),-7,433*,-94,1,75*
COc1ccc(NC(=O)Nc2ccc3c(c2)CC(=O)N([C@H](C)CO)C[C@H](C)[C@H](CN(C)S(=O)(=O)c2ccc(C)cc2)O3)cc1,.,-9,.,.,.
COc1ccc(CCNC(=O)C(=O)c2c(C)n(C)c3ccccc23)cc1OC,-1,46*,-2,-3,8
CCOC(=O)c1sc2nc3c(SCCC(=O)O)cc(C(=O)c4cc(OC)ccc4O)cn3c(=O)c2c1C,19,12,-12,0,72*
COc1ccc(C(=O)CN2Cc3ccccc3C2=N)cc1,42*,.,.,-3,-85
Cc1ccc(C(=O)NCc2ccc(F)cc2)s1,5,.,.,1,3
O=c1c(-c2ccc(F)cc2)coc2c3c(ccc12)OCCO3,5,.,133*,.,-130
C[C@@H]1CN([C@H](C)CO)C(=O)Cc2cc(NC(=O)NC3CCCCC3)ccc2O[C@H]1CN(C)Cc1ccc(-c2ccccc2)cc1,.,-21,.,3,32[16.7 µM]
Cc1cccc(-c2ccc([C@H]3[C@@H](CO)N4C(=O)CN(C(=O)NC5CCCCC5)C[C@@H]34)cc2)c1,.,-16,.,1,.
Cc1ccc(-c2ccccc2[C@@H]2C[C@H]3CN(C)C(=O)[C@]34CCCN24)o1,0,-18,-2,-2,13
C[C@@H]1CN([C@H](C)CO)C(=O)c2cc(-c3cccnc3)cnc2O[C@@H]1CN(C)Cc1ccc(-c2ccccc2)cc1,.,-26,.,6,-3[16.7 µM]
CCOc1ccc(-c2cc(CCCC(=O)Nc3cccc(OC)c3)no2)cc1,-8,-14,-65,3,76*
C(#Cc1ccccc1)Cn1nnc2ccccc21,.,.,86*,.,.
Cc1ccccc1-n1c(=O)n(Cc2ccc(C(=O)O)cc2)c(=O)c2[nH]cnc21,-5,6,-3,-5,25
Nc1c(C(=O)Nc2ccc3c(c2)OCCO3)nnn1Cc1ccccc1Cl,25,-15,145*,2,-75
C[C@@H]1CN([C@@H](C)CO)C(=O)Cc2cc(NS(=O)(=O)c3cccs3)ccc2O[C@H]1CN(C)Cc1ccc(Cl)c(Cl)c1,.,-21,.,-1,61*[16.7 µM]
COCC(C)n1c(-c2ccc3c(c2)NC(=O)CO3)csc1=Nc1ccc(OC(F)F)cc1 (stereo not given),1,-13,-38,1,83*!
